Most compounds without a hit are left out; they make up all but 0.52% or so of the library.
Sa helicase inh – inhibitors of S. aureus replicative helicase, primary screen, biochemical, fluorescence unwinding readout. replicative DNA helicase (DnaC/DnaB), Staphylococcus aureus. purified S. aureus helicase, fluorescence unwinding assay. inhibition, % (no concentration beside the values). 120,000 tested, 0.05% active. AID 485395, 2010; in the data active = inhibition above about 25%, passing the limit was not always enough;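 note: 0% = mean of negative control wells and 100% = mean of positive control wells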
Sa growth inh – S. aureus growth inhibition at 42 and 30 °C, primary screen, LtaS inhibitor project, RN4220, two temperatures | AID 720641, 2013 | relative growth, % (no concentration beside the values) | OD600, 20 h, 42 °C; active compounds read low | 170,000 tested, 0.53% active;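 active = relative growth at most 50% at the other temperature and 20+ points below 30 °C, or under 10% at both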
* = called active by the depositor.

`COc1ccc(CCNC(=O)c2cc(C)nc3c2c(C)nn3-c2ccccc2)cc1OC` gave Sa growth inh 101.
`O=C1c2ccccc2C(=O)N1CC(O)COc1ccc(Cl)cc1Cl` (centres undefined) gave Sa helicase inh 6 and Sa growth inh 97.
Cc1onc(-c2c(F)cccc2Cl)c1C(=O)N(CCO)CCO was read as Sa helicase inh -3 and Sa growth inh 108.
Oc1cc2c(cc1C(Nc1ccccn1)c1ccc3c(c1)OCO3)OCO2 (centres undefined) was read as Sa helicase inh 4 and Sa growth inh 0.6*.
For Cc1[nH]c2ccccc2c1C(c1cccs1)N1CCN(c2ccccc2)CC1 (centres undefined) the results were Sa helicase inh 19 and Sa growth inh 0.0*.
Screening O=C(CC(c1ccccc1)n1cccc1)N1CCc2ccccc21 (centres undefined) returned Sa helicase inh 0 and Sa growth inh 104.
Cc1ccc(C(C)C)c(OCCn2ccnc2)c1 was read as Sa helicase inh -19 and Sa growth inh 59.
For COc1ccc(-n2ncc(C(=O)N3CCN(C)CC3)c2C)cc1 the results were Sa growth inh 93.
CC(C)c1ccc(S(=O)(=O)Nc2cc3c4c(oc3c3ccccc23)CCCC4)cc1 was read as Sa helicase inh 7 and Sa growth inh 79.
`Cc1[nH]c2ccccc2c1C(Nc1cccc(C(F)(F)F)c1)c1ccccn1` (centres undefined) gave Sa helicase inh -10 and Sa growth inh 95.
For Cc1nnc(SCC2=C(C(=O)O)N3C(=O)[C@@H](NC(=O)Cn4cnnn4)[C@H]3SC2)s1 the results were Sa growth inh -0.6*.
For CCOC(=O)CCn1cc(F)c(=O)[nH]c1=O the results were Sa helicase inh 8 and Sa growth inh 95.
`CS(=O)(=O)c1ccccc1-c1nnc(NC(=O)c2ccc3c(c2)OCCO3)o1` gave Sa growth inh 74.
Screening Cc1ccc(CS(=O)(=O)c2ncc(Cl)c(C(=O)Nc3nnc(C(C)C)s3)n2)cc1 returned Sa growth inh 5.6*.
CC1CCCCN1C(=O)CSc1ccc2ccccc2c1 (centres undefined) was read as Sa helicase inh 12 and Sa growth inh 137.
`NNc1ccc(Cl)c(Cl)c1` gave Sa helicase inh -16 and Sa growth inh 87.
Cc1cc(OCCCCCn2ccnc2)cc(C)c1Cl was read as Sa helicase inh 31 and Sa growth inh -0.9*.
Screening CC1SC(c2ccc(C(C)C)cc2)N(C)C1=O (centres undefined) returned Sa helicase inh 13 and Sa growth inh 94.
CO/N=C(\C(=O)N[C@@H]1C(=O)N2C(C(=O)O)=C(COC(C)=O)CS[C@H]12)c1csc(N)n1 was read as Sa growth inh -0.8*.
For CC(C)(C)OC(=O)N1CCC(c2nc3c(nnn3Cc3ccccc3Cl)c(=O)[nH]2)CC1 the results were Sa helicase inh 0 and Sa growth inh 0.3*.
`Cc1cccc(C)c1-n1nnnc1S(=O)(=O)Cc1ccccc1Cl` gave Sa helicase inh -3 and Sa growth inh 96.
For CO[C@H]1C[C@H](O[C@H]2[C@H](C)[C@@H](OC3O[C@H](C)C[C@H](N(C)C)[C@H]3OC(C)=O)[C@@H](C)C[C@]3(CO3)C(=O)[C@H](C)[C@@H](OC(C)=O)[C@@H](C)[C@@H](C)OC(=O)[C@@H]2C)O[C@@H](C)[C@@H]1OC(C)=O (some centres undefined) the results were Sa growth inh 16.
For Cc1ccc(C)c(OC(=O)CCN2C(=O)c3ccccc3C2=O)c1 the results were Sa helicase inh -12 and Sa growth inh 115.
Screening COc1ccc2c(COC(=O)c3ccc4c(=O)n5c(nc4c3)CCC5)cc(=O)oc2c1 returned Sa helicase inh 26* and Sa growth inh 84.
Screening COc1ccc(-c2n[nH]c(C(F)(F)F)c2-c2cc3ccccc3o2)c(O)c1 returned Sa helicase inh 28 and Sa growth inh 3.9*.
Screening c1ccc(-c2ccc3ccccc3n2)nc1 returned Sa helicase inh -5 and Sa growth inh 63.
`CC1=C(C(=O)N2CCCCC2)C(c2ccc3c(c2)OCO3)C2=C(CCCC2=O)N1` (centres undefined) gave Sa growth inh 103.
For Cc1[nH]nc(-c2ccc(O)c(C)c2O)c1Oc1ccccc1 the results were Sa helicase inh -11 and Sa growth inh 89.
For Cc1noc(C)c1NC(=O)Nc1cc(C(F)(F)F)cc(C(F)(F)F)c1 the results were Sa helicase inh -41 and Sa growth inh 5.2*.
`CN(C)c1ccc(C=Nc2ccc(C(=O)O)cc2)cc1` gave Sa helicase inh -20 and Sa growth inh 105.
Screening Cc1ccc2c(Cl)cc(Cl)c(OCC(=O)Nc3c(F)cccc3F)c2n1 returned Sa helicase inh -19 and Sa growth inh -0.2*.
`C=CCN(CC=C)Cn1[nH]c(-c2cccs2)nc1=S` gave Sa helicase inh -3 and Sa growth inh 38*.
Screening Cc1nc2c(C(=O)NCc3ccccc3Cl)cnn2c(C)c1Cc1ccccc1 returned Sa growth inh 115.
`COc1ccc(-c2nnc(C3CCN(S(C)(=O)=O)CC3)o2)cc1` gave Sa helicase inh 1 and Sa growth inh 78.
Screening CC1=NN(c2cccc(SC(F)F)c2)C(=O)C1 returned Sa helicase inh 7 and Sa growth inh 57.
For Cc1cccc(CN2CCC(CNC(=O)c3ccc4c(Cl)c5c(nc4c3)CCCC5)CC2)c1 the results were Sa helicase inh 16 and Sa growth inh 98.
CO[C@@H]1[C@@H](O[C@@H]2O[C@H](C)[C@@H](O[C@H]3C[C@@](C)(O)[C@H](O)[C@H](C)O3)[C@H](N(C)C)[C@H]2O)[C@@H](CC=O)C[C@@H](C)[C@@H](O[C@H]2CC[C@H](N(C)C)[C@@H](C)O2)/C=C/C=C/C[C@H](C)OC(=O)C[C@H]1O was read as Sa growth inh 21.
CCn1cc(C(=O)O)c(=O)c2cc(F)c(N(C)CCc3ccc(OC)c(OC)c3)cc21 was read as Sa helicase inh 23 and Sa growth inh 0.0*.
`CCOC(=O)C1CCCN(C(=S)Nc2ccc(OCC)cc2)C1` (centres undefined) gave Sa helicase inh 15 and Sa growth inh 121.
Screening CC(C)(C)N1COc2ccc3c4c(oc3c2C1)C(=O)c1ccccc1C4=O returned Sa helicase inh 4 and Sa growth inh 50.
For CCc1c(C)sc2c1CCN(Cc1ccccc1F)C2c1ccccc1 (centres undefined) the results were Sa growth inh -1.3*.
`Cc1ccc(C(=O)CC(c2ccccc2)C(C#N)C#N)cc1` (centres undefined) gave Sa helicase inh -9 and Sa growth inh 48*.
NC(=O)c1ccc(-c2cccc(C(F)(F)F)c2)o1 was read as Sa helicase inh 8 and Sa growth inh 95.
`CC1CCc2c(sc3ncn(CC(=O)N4CCCC4)c(=O)c23)C1` (centres undefined) gave Sa helicase inh 6 and Sa growth inh 109.
COC(c1cccs1)c1c(C)[nH]c2ccccc12 (centres undefined) was read as Sa helicase inh -8 and Sa growth inh 2.0*.
For CN(C)c1cc(NC(=O)Nc2ccccc2)c2ccccc2n1 the results were Sa helicase inh 31 and Sa growth inh 0.0*.
Screening Brc1ccccc1-c1nc2ccccc2c2nc3ccccc3n12 returned Sa helicase inh 9 and Sa growth inh 111.
Screening N#C[C@@H]1C[C@@](C#N)(C(=O)c2ccccc2)[C@H]2C=Cc3ccccc3N12 returned Sa helicase inh -2 and Sa growth inh 5.3*.
For NC(=O)COc1cccc2cccnc12 the results were Sa helicase inh 4 and Sa growth inh 107.
For CCOc1cc(/C=C2/SC(=S)N(C(CC)C(=O)O)C2=O)ccc1O (centres undefined) the results were Sa helicase inh -2 and Sa growth inh 80.
COc1ccc(-c2nc3sc(CCNC(=O)c4cc(Cl)ccc4OC)c(C)n3n2)cc1 was read as Sa growth inh 133.
Cc1nccc(-c2cccc(N/N=C(\C#N)S(=O)(=O)c3ccccn3)c2)n1 was read as Sa helicase inh 0 and Sa growth inh 95.

Compound activity deposited in PubChem by ICCB-Longwood Screening Facility, Harvard Medical School.
